The panel holds about 79,000 compounds, 15% with a hit somewhere; the sample as a whole holds those more often. No stated cut-off is given here; in the data, active means growth inhibition above about 70%; inactive means the rest.
How the values were obtained:
[1] = NCI Yeast Anticancer Drug Screen. Data for the rad52 strain (AID 147);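 further: 0% = growth of vehicle-treated control cultures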; details: S. cerevisiae rad52 mutant growth inhibition, active compounds read high
Method in brief: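 Read-out: growth inhibition versus vehicle-treated controls. Cells were a DNA repair-deficient yeast strain treated with compounds.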

[2] = NCI Yeast Anticancer Drug Screen. Data for the wt1 strain (AID 149);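 further: 0% = growth of vehicle-treated wt1 cultures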; details: S. cerevisiae wt1 strain (SPY 50644) growth inhibition, active compounds read high
Method in brief: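 Compounds are added to wt1 yeast cultures. Growth is then measured. Inhibition is expressed relative to vehicle-treated controls.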

[3] = NCI Yeast Anticancer Drug Screen. Data for the mgt1 strain (AID 153); details: S. cerevisiae mgt1 mutant growth inhibition, active compounds read high
Method in brief: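 mgt1 yeast grown with test compound; read-out is growth inhibition versus vehicle-treated cultures.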

[4] = NCI Yeast Anticancer Drug Screen. Data for the rad50 strain (AID 155);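 further: 0% = growth of vehicle-only cultures of the same strain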; details: S. cerevisiae rad50 strain growth inhibition, active compounds read high
Method in brief: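 Inhibition values express reduced yeast growth in compound-treated cultures relative to vehicle-treated controls.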

[5] = NCI Yeast Anticancer Drug Screen. Data for the mec2-1 strain (AID 157); details: S. cerevisiae mec2-1 strain, active compounds read high
Method in brief: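 Yeast mec2-1 mutant treated with compound. Readout: growth inhibition vs vehicle controls.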

[6] = NCI Yeast Anticancer Drug Screen. Data for the rad14 strain (AID 159);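 further: 0% = growth of vehicle-treated control cultures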; details: S. cerevisiae rad14 strain growth inhibition, active compounds read high
Method in brief: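 A mutant yeast strain defective in DNA damage repair is treated with compound; inhibition of its growth is scored against untreated, vehicle-exposed cultures.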

[7] = NCI Yeast Anticancer Drug Screen. Data for the sgs1 mgt1 strain (AID 161);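 further: 0% = growth of cultures given vehicle only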; details: S. cerevisiae sgs1 mgt1 strain, active compounds read high
Method in brief: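 Test agents were incubated with a DNA-repair-mutant yeast strain. Growth was then read and compared against vehicle-treated controls.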

[8] = NCI Yeast Anticancer Drug Screen. Data for the CLN2oe strain (AID 163);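 further: 0% = growth of vehicle-only control cultures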; details: S. cerevisiae CLN2oe strain, active compounds read high
Method in brief: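 Read-out: yeast growth inhibition, expressed relative to vehicle-only controls. The strain bears an engineered cell-cycle alteration.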

[9] = NCI Yeast Anticancer Drug Screen. Data for the cln2 rad14 strain (AID 165);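 further: 0% = growth equal to vehicle treated cultures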; details: S. cerevisiae cln2 rad14 strain, active compounds read high
Method in brief: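 cln2 rad14 yeast strain; compound exposure; growth inhibition read vs vehicle controls.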

[10] = NCI Yeast Anticancer Drug Screen. Data for the bub3 strain (AID 167); details: S. cerevisiae bub3 mutant strain, active compounds read high
Method in brief: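 Steps: expose the mutant yeast strain to compound; grow alongside vehicle-treated cultures; measure growth; express inhibition against the vehicle cultures.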

[11] = NCI Yeast Anticancer Drug Screen. Data for the wt2 strain (AID 169);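 further: 0% = growth of vehicle-treated yeast cultures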; details: S. cerevisiae wt2 strain growth inhibition, active compounds read high
Method in brief: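 Read-out: growth inhibition versus vehicle-treated control cultures after compound exposure of the yeast strain.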

[12] = NCI Yeast Anticancer Drug Screen. Data for the mlh1 strain (AID 171);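 further: 0% = growth of vehicle-treated control cultures of the same strain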; details: S. cerevisiae mlh1 strain growth inhibition, active compounds read high
Method in brief: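 Read-out: growth inhibition versus vehicle controls. Strain: engineered yeast with a defined DNA repair or cell cycle defect, compound-treated.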

[13] = NCI Yeast Anticancer Drug Screen. Data for the mlh1 rad18 strain (AID 175); details: S. cerevisiae mlh1 rad18 strain growth inhibition, active compounds read high
Method in brief: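 Yeast w/ defined DNA-repair lesions; compound exposure; growth vs vehicle controls → % inhibition.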

[14] = NCI Yeast Anticancer Drug Screen. Data for the rad18 strain (AID 177); details: S. cerevisiae rad18 mutant growth inhibition, active compounds read high
Method in brief: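 Readout: growth inhibition vs vehicle controls. Cells: genetically altered yeast strain, DNA repair defect.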

[15] = at 5.0 µM (retest, dose inferred, filed as 0.5)
[16] = at 50.0 µM (retest, dose inferred, filed as 5.0)

Measured: growth inhibition

COc1ccc2sc3cccc(NCCN(C)C)c3c(=O)c2c1
inactive: [1]; at 1.2 µM -3% | [1]; at 3.7 µM -3% | [1]; at 11.0 µM -1% | [1]; at 33.0 µM 2% | [1]; at 100.0 µM 27% | [2]; at 1.2 µM 1% | [2]; at 3.7 µM 6% | [2]; at 11.0 µM 3% | [2]; at 33.0 µM 2% | [2]; at 100.0 µM 10% | [3]; at 1.2 µM -1% | [3]; at 3.7 µM -3% | [3]; at 11.0 µM -4% | [3]; at 33.0 µM -3% | [3]; at 100.0 µM 15% | [4]; at 1.2 µM 0% | [4]; at 3.7 µM 1% | [4]; [15] -14% | [4]; at 11.0 µM 2% | [4]; at 33.0 µM 7% | [4]; [16] -10% | [4]; at 50.0 µM 25.2% | [4]; at 100.0 µM 31% | [5]; at 1.2 µM 3% | [5]; at 3.7 µM 4% | [5]; [15] -3% | [5]; at 11.0 µM 6% | [5]; at 33.0 µM 9% | [5]; [16] 3% | [5]; at 50.0 µM -4.1% | [5]; at 100.0 µM 12% | [6]; at 1.2 µM -1% | [6]; at 3.7 µM -1% | [6]; at 11.0 µM -1% | [6]; at 33.0 µM 9% | [6]; at 100.0 µM 33% | [7]; [15] -9% | [7]; [16] 38% | [7]; at 50.0 µM 54.6% | [8]; at 1.2 µM -3% | [8]; at 3.7 µM -10% | [8]; at 11.0 µM -4% | [8]; at 33.0 µM -4% | [8]; at 100.0 µM 17% | [9]; [15] 3% | [9]; [16] 6% | [9]; at 50.0 µM 31.6% | [10]; at 1.2 µM -4% | [10]; at 3.7 µM -3% | [10]; [15] 9% | [10]; at 11.0 µM -3% | [10]; at 33.0 µM -1% | [10]; [16] 5% | [10]; at 50.0 µM -4.65% | [10]; at 100.0 µM 1% | [11]; at 1.2 µM 0% | [11]; at 3.7 µM -2% | [11]; at 11.0 µM 0% | [11]; at 33.0 µM -1% | [11]; at 100.0 µM 8% | [12]; at 1.2 µM -1% | [12]; at 3.7 µM 2% | [12]; at 11.0 µM 3% | [12]; at 33.0 µM 4% | [12]; at 100.0 µM 18% | [13]; [15] -1% | [13]; [16] -9% | [13]; at 50.0 µM 67.3% | [14]; at 1.2 µM 0% | [14]; at 3.7 µM 0% | [14]; at 11.0 µM 2% | [14]; at 33.0 µM 9% | [14]; at 100.0 µM 27%
